Reference: PubChem BioAssay (NCATS)
Results filed as inconclusive are left out. The source made the active and inactive calls. Unless noted, the call rests on the fitted dose curve; in most records, active means well fitted curve in the direction sought with a large enough effect; inconclusive means small, poorly fitted or top-dose-only effect, or another doubt; inactive means no such curve, though single readings can be large; an effect the other way counts as inactive or inconclusive.

Experiments:
[1] = biological target: Rap guanine nucleotide exchange factor 3 (Homo sapiens) (UniProt O95398); assay: Counterscreen qHTS for antagonist of cAMP-regulated guanine nucleotide exchange factor 3 (EPAC1) (AID 1645888);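 further: fluorescence loss as bound BODIPY-GDP is released from Rap1B; % of control where 0% means no effect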
Rap guanine nucleotide exchange factor 3 (Homo sapiens), sequence (O95398 whole entry, looked up): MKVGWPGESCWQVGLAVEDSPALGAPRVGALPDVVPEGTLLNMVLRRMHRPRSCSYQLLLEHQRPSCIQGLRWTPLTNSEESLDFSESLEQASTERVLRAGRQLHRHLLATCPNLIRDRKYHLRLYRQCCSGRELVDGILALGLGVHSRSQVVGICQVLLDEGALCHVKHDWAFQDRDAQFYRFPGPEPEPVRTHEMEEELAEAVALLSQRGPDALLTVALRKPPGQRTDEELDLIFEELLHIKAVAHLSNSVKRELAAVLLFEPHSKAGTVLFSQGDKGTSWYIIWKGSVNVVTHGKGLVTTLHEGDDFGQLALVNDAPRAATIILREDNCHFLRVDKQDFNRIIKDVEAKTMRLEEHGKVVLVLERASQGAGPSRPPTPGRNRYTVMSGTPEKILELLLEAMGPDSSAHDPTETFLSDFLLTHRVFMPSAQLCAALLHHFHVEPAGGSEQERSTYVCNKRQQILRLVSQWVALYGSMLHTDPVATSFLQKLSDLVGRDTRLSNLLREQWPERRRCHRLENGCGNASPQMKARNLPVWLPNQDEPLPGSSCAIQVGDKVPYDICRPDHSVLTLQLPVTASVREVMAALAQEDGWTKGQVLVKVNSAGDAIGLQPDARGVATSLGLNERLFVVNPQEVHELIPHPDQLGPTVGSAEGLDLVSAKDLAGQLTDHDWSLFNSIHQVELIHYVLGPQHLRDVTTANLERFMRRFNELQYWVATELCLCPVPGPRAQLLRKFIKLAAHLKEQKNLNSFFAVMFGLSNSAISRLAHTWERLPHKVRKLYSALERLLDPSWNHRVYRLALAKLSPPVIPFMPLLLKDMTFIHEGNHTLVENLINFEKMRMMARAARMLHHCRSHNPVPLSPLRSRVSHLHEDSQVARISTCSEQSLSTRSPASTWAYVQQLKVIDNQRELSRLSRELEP
In short: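 Rap1B-BODIPY-GDP 250 nM + GDP 50 uM; cpds 7-pt, final 9.74 nM–152 uM (activator mode) or from 7.32 nM upwards (inhibitor mode); RT; FI 480/540 nm at 5 and 30 min, then ± cAMP, reread.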

[2] = biological target: Tumor susceptibility gene 101 protein (Homo sapiens) (UniProt Q99816); assay: qHTS Assay for Iinhibitors of HIV-1 Budding by Blocking the Interaction of PTAP/TSG101: Hit Validation (AID 651600); further: potency means the concentration at half of the fitted maximal effect; nearly all actives have a fitted effect of over 70% in size
In short: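 Tsg101 binding domain 10 uM + FITC-PTAP peptide 50 nM (final), 10 mM HEPES pH 7.5/0.15 M NaCl/0.01% Tween 20/3 mM EDTA/0.1 mM TCEP; 20 min RT; FP read, FITC filters.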

[3] = biological target: Rap guanine nucleotide exchange factor 4 (Homo sapiens) (UniProt Q8WZA2); assay: Confirmatory qHTS for antagonist of cAMP-regulated guanine nucleotide exchange factor 4 (EPAC2) (AID 1645885); further: on the % scale 0 is the no-effect control and ±100 the full control effect; nearly all actives have a fitted effect of over 25% in size
[4] = biological target: Cytochrome P450 1A2 (Homo sapiens) (UniProt P05177); assay: p450-cyp1a2 (AID 410; calls by dose curve;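 further: -100% = full effect of reference inhibitor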)
Cytochrome P450 1A2 (Homo sapiens), sequence (P05177 whole entry, looked up): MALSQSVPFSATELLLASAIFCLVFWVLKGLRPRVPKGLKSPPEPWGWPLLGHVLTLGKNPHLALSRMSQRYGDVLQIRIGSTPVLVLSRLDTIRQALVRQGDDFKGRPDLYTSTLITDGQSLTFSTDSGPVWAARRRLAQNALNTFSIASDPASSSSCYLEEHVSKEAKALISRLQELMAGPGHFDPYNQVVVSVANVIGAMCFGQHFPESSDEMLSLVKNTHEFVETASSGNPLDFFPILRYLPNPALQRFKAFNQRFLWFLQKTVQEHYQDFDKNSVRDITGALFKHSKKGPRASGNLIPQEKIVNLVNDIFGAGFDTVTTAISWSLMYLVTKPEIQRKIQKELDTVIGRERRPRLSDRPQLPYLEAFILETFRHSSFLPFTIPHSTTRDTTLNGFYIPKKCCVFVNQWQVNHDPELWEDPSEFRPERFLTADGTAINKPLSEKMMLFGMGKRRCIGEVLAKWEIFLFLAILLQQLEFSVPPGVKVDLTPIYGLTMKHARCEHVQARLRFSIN
In short: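 O-Demethylation of luciferin 6' methyl ether by human CYP1A2 is monitored as luciferase luminescence. Substrate sits at Km (100uM); enzyme is 20nM. Values are scaled to 57 uM furafylline as maximal inhibition.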

[5] = NFAT Signaling Pathway (AID 444; active means well fitted curve in either direction with a large enough effect, not every such curve was filed as active;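 further: carbachol stimulus at about its EC50 of 1 µM final; on the % scale 0 is the no-effect control and ±100 the full control effect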); conditions: Jurkat NFAT-bla M1, carbachol, beta-lactamase ratio, 5 h; at 7.69 µM (top of the series) unless noted
In short: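 Read-out: CCF4 FRET ratio (460 nm/530 nm) after 1 h RT dye loading, used for %activity and AC50 from titration series. Cells: Jurkat NFAT-β-lactamase/M1 line, treated with compound plus 1 uM carbachol for 5 h, 37 °C.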

[6] = biological target: Glucocorticoid receptor (Homo sapiens) (UniProt P04150); assay: GR-EFC Redistribution (AID 451; calls by dose curve; further: potency means the concentration at half of the fitted maximal effect); conditions: CHO-K1 GR-EFC translocation, beta-gal luminescence, 2 h
Glucocorticoid receptor (Homo sapiens), sequence (P04150 whole entry, looked up, the tested form may be a part): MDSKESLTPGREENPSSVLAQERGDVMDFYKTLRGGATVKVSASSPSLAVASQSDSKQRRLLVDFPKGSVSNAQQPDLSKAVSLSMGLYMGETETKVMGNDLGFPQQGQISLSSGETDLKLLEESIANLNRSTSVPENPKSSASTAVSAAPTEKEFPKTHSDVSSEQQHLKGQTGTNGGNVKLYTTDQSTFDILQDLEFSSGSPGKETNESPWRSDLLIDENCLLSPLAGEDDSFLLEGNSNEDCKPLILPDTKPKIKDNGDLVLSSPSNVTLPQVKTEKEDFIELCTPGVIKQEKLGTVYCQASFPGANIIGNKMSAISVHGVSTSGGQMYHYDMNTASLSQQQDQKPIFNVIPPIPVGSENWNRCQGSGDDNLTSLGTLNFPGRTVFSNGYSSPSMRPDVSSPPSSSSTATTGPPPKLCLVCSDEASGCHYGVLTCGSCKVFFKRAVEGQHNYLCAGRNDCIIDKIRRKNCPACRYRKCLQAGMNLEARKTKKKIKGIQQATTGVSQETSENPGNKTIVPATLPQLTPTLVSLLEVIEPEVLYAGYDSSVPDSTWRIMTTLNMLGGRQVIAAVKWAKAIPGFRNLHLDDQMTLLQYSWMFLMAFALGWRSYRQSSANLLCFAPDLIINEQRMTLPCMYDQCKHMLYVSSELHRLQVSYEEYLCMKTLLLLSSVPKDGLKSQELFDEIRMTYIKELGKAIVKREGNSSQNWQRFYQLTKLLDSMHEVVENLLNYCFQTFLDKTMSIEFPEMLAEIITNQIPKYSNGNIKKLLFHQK
In short: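 Translocation of GR-ED fusion to nuclear EA restores b-gal, read by luminescence after 1 h room-temperature detection. Engineered CHO-K1 biosensor cells, 1,000/well, exposed 2 h at 37 C to titrations up to 46 uM final.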

[7] = biological target: Mitogen-activated protein kinase 10 (Mus musculus) (UniProt Q61831); assay: JNK3 AlphaScreen Assay (AID 530; active means well fitted curve in either direction with a large enough effect, not every such curve was filed as active;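 further: kinase came from lysate of stimulated human HepG2 cells; signal reports phosphorylation of biotinylated GST-cJun 1-79 at Ser73 with 10 µM ATP; on the % scale 0 is the no-effect control and ±100 the full control effect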)
In short: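 qHTS titrations with 15 min compound pre-incubation before adding ATP (10 uM final). Read-out: AlphaScreen of Ser73-phosphorylated biotin-GST-cJun using HepG2 lysate JNK3 activated by IL-1β and TNFα.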

[8] = biological target: 3',5'-cyclic-AMP phosphodiesterase 4B (Homo sapiens) (UniProt Q07343); assay: qHTS Assay for Inhibitors of PDE-IV (AID 607; active means well fitted activation curve with a large enough effect in the main read-out, with a control signal flat, not every such curve was filed as active; further: % of control where 0% means no effect)
In short: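 HEK293 ACTOne cells with CNG channel (1000/well), endogenous PDE4; membrane potential dye, compounds up to 22.9 uM final. Fluorescence Ex 535/Em 590; RO 20-1724 (100 uM final) as reference.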

[9] = biological target: Guanine nucleotide-binding protein G(i) subunit alpha-1 (Homo sapiens) (UniProt P63096); assay: qHTS Assay for Inhibitors of RGS12 GoLoco Motif Activity (Green Fluorophore) (AID 879);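 further: 0% = labeled peptide with Gαi1 and full inhibition = labeled peptide alone without protein; negative values mean loss of peptide binding seen as reduced polarization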
Guanine nucleotide-binding protein G(i) subunit alpha-1 (Homo sapiens), sequence (P63096 whole entry, looked up): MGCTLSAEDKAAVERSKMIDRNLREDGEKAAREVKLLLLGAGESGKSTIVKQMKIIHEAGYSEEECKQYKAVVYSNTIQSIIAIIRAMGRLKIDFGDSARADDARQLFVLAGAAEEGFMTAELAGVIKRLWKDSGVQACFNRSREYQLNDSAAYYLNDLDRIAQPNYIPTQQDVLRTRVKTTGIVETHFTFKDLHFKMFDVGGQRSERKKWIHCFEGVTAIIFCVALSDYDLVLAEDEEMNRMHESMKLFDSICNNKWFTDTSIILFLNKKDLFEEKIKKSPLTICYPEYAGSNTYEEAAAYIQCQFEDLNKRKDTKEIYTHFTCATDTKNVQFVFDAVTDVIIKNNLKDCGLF
In short: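 A drop in FITC polarization marked displacement of the FITC-tagged RGS12 GoLoco peptide (10 nM) from Gαi1 (50 nM). Compounds were incubated 10 min at room temperature in Tris pH 7.5 buffer containing 150 mM NaCl, 0.1 mM GDP and 0.05% NP40; unlabeled peptide titration served as control.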

[10] = biological target: Cytochrome P450 3A4 (Homo sapiens) (UniProt P08684); assay: qHTS Assay for Activators of Cytochrome P450 3A4 (AID 885); further: nearly all actives have a fitted effect of over 65% in size
In short: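 Human CYP3A4 dealkylates Luciferin-PPXE to luciferin, which luciferase detection converts to light. Substrate was at its KM (25uM), buffer 200mM KPO4, reaction 60 min at RT.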

[11] = biological target: Cytochrome P450 2D6 (Homo sapiens) (UniProt P10635); assay: qHTS Assay for Inhibitors and Substrates of Cytochrome P450 2D6 (AID 891); further: potency means the concentration at half of the fitted maximal effect; nearly all actives have a fitted effect of over 60% in size
In short: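 Luminescent read-out of luciferin formed by 5 nM human CYP2D6 demethylating 30 uM Luciferin-ME EGE (Km level) over 60 min at room temperature after NADPH regeneration addition. Data normalized to full inhibition by 1.43 uM quinidine.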

[12] = qHTS Assay for Identification of Small Molecule Antagonists for Thrombopoietin (TPO) Signaling Pathway (AID 918); conditions: TPO-dependent cell signaling reporter, antagonist mode; further: potency means the concentration at half of the fitted maximal effect; nearly all actives have a fitted effect of over 60% in size
In short: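 Inhibitors of TPO signaling are sought by stimulating IL-3-starved murine Ba/F3 cells (human TPO receptor, Glycoprotein IIb-driven luciferase) with TPO at its EC50 of 26 pM alongside compound. After 24 hrs at 37 C, reporter luminescence is measured.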

[13] = biological target: Muscarinic acetylcholine receptor M1 (Rattus norvegicus) (UniProt P08482); assay: qHTS Assay for Antagonists of Acetylcholine Muscarinic M1 Receptor: Measurement of IP-One Response (AID 944); further: potency means the concentration at half of the fitted maximal effect; nearly all actives have a fitted effect of over 75% in size
Muscarinic acetylcholine receptor M1 (Rattus norvegicus), sequence (P08482 whole entry, looked up): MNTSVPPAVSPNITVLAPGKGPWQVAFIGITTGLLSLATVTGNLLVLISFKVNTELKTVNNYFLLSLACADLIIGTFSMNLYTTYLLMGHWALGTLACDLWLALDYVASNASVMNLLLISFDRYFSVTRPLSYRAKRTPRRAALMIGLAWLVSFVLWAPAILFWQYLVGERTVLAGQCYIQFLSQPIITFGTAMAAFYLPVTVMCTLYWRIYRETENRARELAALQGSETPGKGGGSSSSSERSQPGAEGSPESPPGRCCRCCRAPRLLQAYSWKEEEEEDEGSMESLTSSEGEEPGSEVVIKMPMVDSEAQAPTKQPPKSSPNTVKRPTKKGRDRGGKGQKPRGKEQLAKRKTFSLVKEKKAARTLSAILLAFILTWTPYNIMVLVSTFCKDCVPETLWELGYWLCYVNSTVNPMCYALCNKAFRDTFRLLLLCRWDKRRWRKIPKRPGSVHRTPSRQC
In short: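 Antagonist mode with rat M1 receptor transfected into CHO cells. Compound is added first for 10 min, carbachol at its EC80 follows for 30 min, and lysis reagents then allow TR-FRET detection of accumulated IP1.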

[14] = biological target: Pyruvate kinase (Leishmania mexicana) (UniProt Q27686); assay: qHTS Validation Assay for Inhibitors of Leishmania Mexicana Pyruvate Kinase (AID 945);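 further: 0% = DMSO only neutral control wells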
Pyruvate kinase (Leishmania mexicana), sequence (Q27686 2-499 E452W): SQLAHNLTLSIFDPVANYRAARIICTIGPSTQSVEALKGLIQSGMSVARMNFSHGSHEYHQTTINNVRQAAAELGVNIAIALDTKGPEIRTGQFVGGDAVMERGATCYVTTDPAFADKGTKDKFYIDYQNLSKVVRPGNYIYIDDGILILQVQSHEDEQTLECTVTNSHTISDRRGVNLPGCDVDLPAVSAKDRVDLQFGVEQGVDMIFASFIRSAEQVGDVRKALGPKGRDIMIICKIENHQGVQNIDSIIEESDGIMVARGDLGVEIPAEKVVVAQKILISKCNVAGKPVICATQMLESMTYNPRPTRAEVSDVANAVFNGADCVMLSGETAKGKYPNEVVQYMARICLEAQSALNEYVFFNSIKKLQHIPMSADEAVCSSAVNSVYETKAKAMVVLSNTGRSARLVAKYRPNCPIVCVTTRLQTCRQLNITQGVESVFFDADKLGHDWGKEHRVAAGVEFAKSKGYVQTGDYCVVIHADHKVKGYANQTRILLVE
In short: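 The enzyme is a highly purified E451W mutant of LmPYK used at 0.2 nM. It converts 0.5 mM PEP and 0.1 mM ADP over 1 h at room temperature; product ATP is quantified by luciferase luminescence relative to DMSO controls.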

[15] = biological target: Pyruvate kinase PKM (Homo sapiens) (UniProt P14618); assay: qHTS Assay for Activators of Human Muscle Pyruvate Kinase (AID 954; active means well fitted curve in the direction sought with a large enough effect, not every such curve was filed as active;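 further: 0% = uninhibited enzyme and -100% = no enzyme or full thiadiazolimine inhibition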)
In short: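 Compound pinned into substrate mix (0.5 mM PEP, 0.1 mM ADP), then 0.1 nM PKM2 added; 1 h, RT. Stop/detection luciferase reagent added, luminescence read. Normalized to no-inhibition and no-enzyme or reference-inhibitor controls.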

[16] = biological target: Alpha-galactosidase A (Homo sapiens) (UniProt P06280); assay: Counterscreen for Glucocerebrosidase Inhibitors: qHTS Assay for Human alpha-Galactosidase at pH 4.5 (AID 992); further: 0% is about no effect
In short: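 Steps: enzyme (2 nM final), then compound across 0.7 nM to 77 uM, then 80 uM fluorogenic galactopyranoside substrate; incubate 20 min at room temperature; quench at pH 10; measure fluorescence at 365/440 nm.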

[17] = biological target: alpha-glucosidase (Oryza sativa, rice) (UniProt Q653V4); assay: Counterscreen for Glucocerebrosidase Inhibitors: qHTS Assay for Rice alpha-Glucosidase at pH 5.0 (AID 997);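 further: 0% = full activity with enzyme and -100% = basal without enzyme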
In short: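 Endpoint fluorogenic assay at pH 5.0: compounds (0.7 nM to 77 uM) titrated against 4 nM rice enzyme and 400 uM 4-MU-alpha-glucoside for 20 min at room temperature; NaOH/glycine stop, read ex 365/em 440 nm, Hill-fitted AC50.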

[18] = biological target: DNA repair nuclease/redox regulator APEX1 (Homo sapiens) (UniProt P27695); assay: qHTS Validation Assay for Inhibitors of the Human Apurinic/apyrimidinic Endonuclease 1 (APE1) (AID 1705; further: potency means the concentration at half of the fitted maximal effect)
DNA repair nuclease/redox regulator APEX1 (Homo sapiens), sequence (P27695 whole entry, looked up): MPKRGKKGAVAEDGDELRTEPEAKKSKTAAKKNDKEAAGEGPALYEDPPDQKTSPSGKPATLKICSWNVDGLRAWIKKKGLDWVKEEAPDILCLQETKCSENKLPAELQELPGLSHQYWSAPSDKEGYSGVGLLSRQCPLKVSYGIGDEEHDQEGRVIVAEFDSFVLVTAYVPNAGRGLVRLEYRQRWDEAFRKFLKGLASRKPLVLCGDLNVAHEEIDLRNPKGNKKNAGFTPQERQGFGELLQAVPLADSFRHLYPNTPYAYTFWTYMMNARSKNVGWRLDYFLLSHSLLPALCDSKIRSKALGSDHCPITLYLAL
In short: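 Read-out: TAMRA fluorescence (525 nm ex, 598 nm em) from cleavage of a quenched THF abasic-site duplex, 50 nM final; activity taken as intensity change between third and first of three reads 60 s apart.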

[19] = Counterscreen for APE1 Inhibitors: Fluorescent Dye Displacement Validation Assay (AID 1707);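 further: plate controls were ThO with dsDNA and no compound for no effect and ThO without dsDNA for full effect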
In short: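 Reaction mixture of 250 nM Thiazole Orange and 50 nM double-stranded abasic-site DNA was dispensed, compounds were pin-transferred, and fluorescence was read at endpoint (480 nm ex, 540 nm em). Reduced fluorescence indicated dye displacement by DNA binding.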

[20] = biological target: Endonuclease 4 (Escherichia coli (strain K12)) (UniProt P0A6C1); assay: Counterscreen for APE1 Inhibitors: qHTS Validation Assay for Inhibitors of Endonuclease IV (AID 1708); further: potency means the concentration at half of the fitted maximal effect
In short: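 Incision of a double-stranded 50 nM TAMRA/BHQ-2 abasic substrate was followed kinetically (525/598 nm, reads every 60 s) after 15 min enzyme–compound preincubation with 2 nM EndoIV in pH 7.5 Tris buffer with MgCl2, DTT and Tween-20; concentration-response format.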

[21] = qHTS for differential inhibitors of proliferation of Plasmodium falciparum line 7G8 (AID 1815);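 further: potency means the concentration at half of the fitted maximal effect; parasite growth measured after three days of incubation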
[22] = qHTS for differential inhibitors of proliferation of Plasmodium falciparum line GB4 (AID 1816); conditions: Potency: Plasmodium falciparum GB4 proliferation inhibition;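 further: potency means the concentration at half of the fitted maximal effect; parasite growth measured after 72 h incubation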
[23] = qHTS for differential inhibitors of proliferation of Plasmodium falciparum line 3D7 (AID 1876); further: potency means the concentration at half of the fitted maximal effect
[24] = qHTS for differential inhibitors of proliferation of Plasmodium falciparum line D10 (AID 1877);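 further: potency means the concentration at half of the fitted maximal effect; parasites grown with compound for 72 h before DNA staining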
[25] = qHTS for differential inhibitors of proliferation of Plasmodium falciparum line Dd2 (AID 1882); conditions: Potency: Plasmodium falciparum Dd2 proliferation inhibition; further: potency means the concentration at half of the fitted maximal effect; nearly all actives have a fitted effect of over 65% in size
In short: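 SYBR Green DNA fluorescence (ex 485, em 535 nm) after overnight lysis quantifies parasite growth; compound exposure lasted 72 h at 37 C on infected red cells at 2.5% hematocrit, 0.3% parasitemia (final). Artemisinin 0.29 uM and vehicle wells define normalization.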

[26] = qHTS for differential inhibitors of proliferation of Plasmodium falciparum line W2 (AID 1883); conditions: Potency: Plasmodium falciparum W2 proliferation inhibition;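 further: potency means the concentration at half of the fitted maximal effect; parasites grown with compound for 72 h before lysis and staining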
[27] = qHTS for differential inhibitors of proliferation of Plasmodium falciparum line HB3 (AID 1886); conditions: Potency: Plasmodium falciparum HB3 proliferation inhibition;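 further: potency means the concentration at half of the fitted maximal effect; parasites grown with compound for 72 h before SYBR Green readout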
[28] = Quantitative high throughput screen for delayed death inhibitors of the malarial parasite plastid, 48 hour incubation (AID 488752); further: potency means the concentration at half of the fitted maximal effect; nearly all actives have a fitted effect of over 65% in size
In short: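 First, compound was pinned into RPMI 1640 medium containing 0.5% Albumax. Next, reporter-parasite-infected erythrocytes were added to 2% hematocrit and 0.1% parasitemia. After 48 h at 37 C under 5% CO2, luciferase detection reagent was added and luminescence read.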

[29] = biological target: Transient receptor potential cation channel subfamily V member 1 (Homo sapiens) (UniProt Q8NER1); assay: HTS Assay for Compounds that Act as Enhancers of the Vanilloid Receptor 1 (AID 488979); further: 0% is about no effect
In short: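 Calcium influx kinetics via Fluo-8 (480/520 nm) in TRPV1-expressing cells, 2000/well cultured overnight at 35.5C. Compound-alone read 3 min (agonist phase), followed by EC20 capsaicin challenge for 2 min (enhancer phase).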

[30] = biological target: Thyrotropin receptor (Homo sapiens) (UniProt P16473); assay: qHTS Assay for Antagonists of the Thyroid Stimulating Hormone Receptor (AID 488980); further: 0% is about no effect
Thyrotropin receptor (Homo sapiens), sequence (P16473 whole entry, looked up): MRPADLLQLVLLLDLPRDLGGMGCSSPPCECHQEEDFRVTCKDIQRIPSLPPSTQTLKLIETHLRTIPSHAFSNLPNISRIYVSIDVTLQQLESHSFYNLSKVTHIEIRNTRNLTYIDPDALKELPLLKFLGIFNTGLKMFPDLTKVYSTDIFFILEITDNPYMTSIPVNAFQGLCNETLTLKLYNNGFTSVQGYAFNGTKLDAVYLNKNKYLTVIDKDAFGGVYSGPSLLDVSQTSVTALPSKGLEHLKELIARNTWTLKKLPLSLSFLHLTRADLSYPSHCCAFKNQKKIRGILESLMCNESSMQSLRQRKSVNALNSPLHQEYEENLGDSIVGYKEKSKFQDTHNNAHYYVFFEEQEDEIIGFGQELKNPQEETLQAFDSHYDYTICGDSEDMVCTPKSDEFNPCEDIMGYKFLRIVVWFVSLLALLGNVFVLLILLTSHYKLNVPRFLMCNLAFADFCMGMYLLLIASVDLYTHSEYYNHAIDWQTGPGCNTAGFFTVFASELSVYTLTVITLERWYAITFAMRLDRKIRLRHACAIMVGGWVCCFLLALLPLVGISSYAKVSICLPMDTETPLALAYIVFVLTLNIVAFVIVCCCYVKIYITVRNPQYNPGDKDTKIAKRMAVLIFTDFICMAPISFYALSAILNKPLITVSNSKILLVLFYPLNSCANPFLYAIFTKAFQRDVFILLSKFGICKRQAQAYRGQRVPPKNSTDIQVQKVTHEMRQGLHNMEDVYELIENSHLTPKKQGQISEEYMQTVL
In short: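 TSHR-HEK293 cells; 70 uM RO 20-1724 PDE inhibitor; compound + EC80 TSH (4 nM final); anti-cAMP cryptate antibody/cAMP-d2 in lysis buffer, 30 min RT; HTRF 665/620 nm read.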

[31] = biological target: Thyrotropin-releasing hormone receptor (Homo sapiens) (UniProt P34981); assay: qHTS for Small Molecule Agonists and Allosteric Enhancers of Human TRH Receptor: Validation Screen for Agonists (AID 493127;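 active means calcium activation more than 3 SD above the typical response in the agonist read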;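 further: intracellular calcium rise by fluo-8 fluorescence before TRH EC20 addition; 0% is about no effect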); conditions: TRH receptor agonist cell assay; at 2 µM; active compounds read high
Thyrotropin-releasing hormone receptor (Homo sapiens), sequence (P34981 whole entry, looked up): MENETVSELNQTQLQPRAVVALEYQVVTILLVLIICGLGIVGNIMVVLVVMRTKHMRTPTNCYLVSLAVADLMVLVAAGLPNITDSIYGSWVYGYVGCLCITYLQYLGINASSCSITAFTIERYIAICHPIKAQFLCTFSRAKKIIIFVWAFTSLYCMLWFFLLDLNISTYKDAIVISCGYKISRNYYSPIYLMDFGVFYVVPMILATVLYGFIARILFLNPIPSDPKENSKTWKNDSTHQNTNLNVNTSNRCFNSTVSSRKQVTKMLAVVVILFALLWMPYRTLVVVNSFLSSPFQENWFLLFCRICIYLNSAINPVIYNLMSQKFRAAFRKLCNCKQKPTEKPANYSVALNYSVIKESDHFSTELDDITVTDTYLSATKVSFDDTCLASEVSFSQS
In short: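 Compounds are added by online pintool to dye-loaded TRHR cells while fluorescence is recorded every second. A rise in calcium signal during the agonist read marks activation; a later 10 nM TRH addition (EC20) serves the separate enhancer mode.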

[32] = biological target: Galactokinase (Homo sapiens) (UniProt P51570); assay: qHTS Validation Assay for Inhibitors of Human Galactokinase (GALK) (AID 493189); further: 0% is about no effect
In short: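 Luminescence from leftover ATP (Kinase-Glo Plus, 10 min) served as read-out after a 1 h room-temperature reaction of 5 nM GALK, 100 uM galactose and 35 uM ATP at pH8.0.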

[33] = biological target: Voltage-gated inwardly rectifying potassium channel KCNH2 (Homo sapiens) (UniProt Q12809); assay: qHTS Assay for Small Molecule Inhibitors of the Human hERG Channel Activity (AID 588834);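 further: potency means the concentration at half of the fitted maximal effect; lower thallium flux fluorescence means stronger hERG block; nearly all actives have a fitted effect of over 50% in size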
In short: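 Thallium-flux (FluxOR) read-out on FDSS: fluorescence read 10 s before and 2 min after stimulation buffer. hERG-BacMam-transduced U2OS cells, compound exposure about 10 min. AC50 by standard Hill equation.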

Oc1ccc(/C(Cc2ccccn2)=N\Nc2ccccc2)c(O)c1
inactive: Potency [1]

O=c1c(/C=C(\O)c2ccccc2)nc2ccccc2n1-c1ccccc1
inactive: Potency [3] | activity change, negative = inhibition [1] -1.75% [at 30.8 µM]
active: Potency [2] 16.3 µM

Cc1cc(N)c2ccccc2[n+]1CCCCCCCCCCCCCC[n+]1c(C)cc(N)c2ccccc21
active: activity change, negative = inhibition [5] -82.1% [at 38 µM] | Potency [11] 7.94 µM | Potency [12] 2.51 µM | Potency [13] 3.98 µM | Potency [18] 28.2 µM | Potency [20] 28.2 µM | Potency [21] 0.316 µM | Potency [22] 0.316 µM | Potency [23] 0.126 µM | Potency [24] 0.316 µM | Potency [25] 0.355 µM | Potency [26] 0.141 µM | Potency [27] 0.316 µM | Potency [28] 1.47 µM | Potency [33] 7.08 µM
inactive: Potency [4] | Potency [6] > 46 µM | Potency [7] | Potency [8] | Potency [9] | outcome [10] | outcome [14] | outcome [15] | outcome [16] | outcome [17] | outcome [19] | outcome [29] | outcome [30] | activation [31] -0.125% | outcome [32]
